According to PubChem BioAssay AID488847 (NMMLSC, 2010):
Where “and” joins values, the source holds several entries; their conditions need not be identical. Equal values may be shown once. The campaign covered roughly 330,000 compounds. About 1,900 (0.58%) were called active.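 How the source made its calls: active means inhibition of aptamer binding above 40%, roughly 3 SD of noise, on plates passing a quality check; inactive means the rest.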 For the sample, actives were picked, then their nearest neighbours and some compounds at random. Some structures have more than one record in an assay (separate samples or runs), and their calls can disagree.

Each compound was assayed against Beta-adrenergic receptor kinase 1 (Homo sapiens) (UniProt P25098) (assay: compounds blocking aptamer binding on GRK2 – biochemical, human GRK2, bead flow cytometry, HTS, primary screen (AID 488847;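 further: median bead fluorescence of bound FAM aptamer so fluorescent compounds give negative values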)). Details: FAM-aptamer displacement from GRK2, at 10 µM, stronger effect = higher value.
Chain of Beta-adrenergic receptor kinase 1 (Homo sapiens) (P25098 whole entry, looked up): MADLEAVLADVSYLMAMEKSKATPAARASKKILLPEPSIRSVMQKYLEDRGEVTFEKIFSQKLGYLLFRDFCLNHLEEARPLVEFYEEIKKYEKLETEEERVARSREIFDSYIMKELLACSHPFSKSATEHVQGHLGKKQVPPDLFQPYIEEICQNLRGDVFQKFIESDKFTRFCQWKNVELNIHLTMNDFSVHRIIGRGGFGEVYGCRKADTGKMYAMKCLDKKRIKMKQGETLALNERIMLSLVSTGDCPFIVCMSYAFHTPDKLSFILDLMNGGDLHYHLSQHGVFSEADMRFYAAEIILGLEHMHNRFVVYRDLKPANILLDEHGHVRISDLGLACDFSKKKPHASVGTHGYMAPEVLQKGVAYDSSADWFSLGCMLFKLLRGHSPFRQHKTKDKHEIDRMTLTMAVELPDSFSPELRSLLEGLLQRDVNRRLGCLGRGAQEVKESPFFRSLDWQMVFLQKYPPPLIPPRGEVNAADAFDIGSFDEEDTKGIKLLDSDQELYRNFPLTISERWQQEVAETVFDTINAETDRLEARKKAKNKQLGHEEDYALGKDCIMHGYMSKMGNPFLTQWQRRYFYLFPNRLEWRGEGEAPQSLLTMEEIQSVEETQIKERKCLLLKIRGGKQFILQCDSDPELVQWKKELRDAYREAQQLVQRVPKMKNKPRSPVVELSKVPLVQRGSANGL

| Structure (SMILES) | inhibition of aptamer binding |
| --- | --- |
| CC1O[C@H](OC2C(COC3OC(CO)C(O)[C@H](O)C3O)OC(OC3CC[C@]4(C)C(CC[C@@]5(C)[C@@H]4C=C[C@]46OC[C@@]7(CCC(C)(C)C[C@H]74)C(O)C[C@@]56C)C3(C)C)C(O)C2O)C(O)C(O)C1O (stereo partly drawn) | 0% (inactive) |
| CC(C)=C(NC(=O)c1ccco1)C(=O)NCCc1nc2ccccc2[nH]1 | 0% (inactive) |
| C=CCSc1nc2c(c(=O)[nH]1)C(C(C)C)C(C#N)=C(N)O2 (stereo not drawn) | 2% (inactive) |
| CC(=O)c1ccc(OCC(O)CN2CCN(S(=O)(=O)c3cccc(Br)c3)CC2)cc1 (stereo not drawn) | 88% (active) |
| N#Cc1c(-c2ccccc2)nc(SCc2ccc([N+](=O)[O-])cc2)[nH]c1=O | 5% (inactive) |
| OCCC1CN(Cc2ccc(Oc3ncccn3)cc2)CCN1CCc1ccccc1 (stereo not drawn) | 0% (inactive) |
| COc1ccccc1NC(=O)CSc1nc2sc3c(c2c(=O)n1-c1ccccc1)CCN(C)C3 | 56% (active) |
| CC(=O)c1ccc(N2CCN(C(=O)c3ccc4nc[nH]c4c3)CC2)cc1 | 66% (active) |
| CC[N+](C)(CC)CCC[n+]1c(-c2ccccc2)c2cc(N)ccc2c2ccc(N)cc21 | 62% (active) |
| CN(C)CC(C)(C)CNC(=O)c1cc(Br)cc(Br)c1O | 6% (inactive) |
| O=C(NCCCN1CCCCC1)c1ccc2c(c1)NC(=O)C(N1CCOCC1)S2 (stereo not drawn) | 3% (inactive) |
| Cc1ccc(C(C)NC(=O)Cn2nc(C)c([N+](=O)[O-])c2C)cc1 (stereo not drawn) | 2% (inactive) |
| CCC(C)(C)N=C(NC#N)Nc1cccnc1 | 0% (inactive) |
| Cc1ccccc1CSc1nnc(-c2ccccc2)c(=O)[nH]1 | 3% (inactive) |
| COc1ccccc1S(=O)(=O)c1c(C)cc(C)[nH]c1=O | 1% (inactive) |
| CCNc1nc(NC(C)C)nc(OCCOC(=O)c2ccccc2)n1 | 0% (inactive) |
| O=C(c1cccc(S(=O)(=O)N2CCCC2)c1)N(Cc1ccco1)C1CCS(=O)(=O)C1 (stereo not drawn) | 4% (inactive) |
| COc1ccccc1N1CCN(CC(=O)Nc2ccnn2C2CCCC2)CC1 | 0% (inactive) |
| CC(C)c1ccc(Nc2nnc(SCC(=O)c3nnc(-c4ccccc4)o3)s2)cc1 | 0% (inactive) |
| CCC(C)N1C(=O)S/C(=C/c2ccc(Sc3nc4ccccc4[nH]3)o2)C1=O (stereo not drawn) | 1% (inactive) |
| Cc1ccccc1NC(=O)c1cnn(-c2ccccc2)c1NC(=O)c1ccco1 | 3% (inactive) |
| Cc1ccc(Nc2nc(N)nc(CN3CCN(Cc4ccccc4)CC3)n2)cc1Cl | 1% (inactive) |
| Cc1ccc2c(c1)C1CN(C)CCC1N2S(=O)(=O)c1ccc(Oc2ccc([N+](=O)[O-])cc2)cc1 (stereo not drawn) | 0% (inactive) |
| Cc1ccc(-c2nn(-c3ccccc3)cc2/C=C2\SC(=S)N(CCCCCC(=O)O)C2=O)o1 | 48% (active) |

| Structure (SMILES) | inhibition of aptamer binding |
| --- | --- |
| COc1ccccc1OCCNC(=O)c1cc([N+](=O)[O-])cc([N+](=O)[O-])c1 | 0% (inactive) |
| CCN1C(=O)[C@H]2[C@@H](c3ccc(-c4ccc(F)cc4)cc3)N[C@@](Cc3ccccc3)(C(=O)OC)[C@H]2C1=O | 0% (inactive) |
| CN(Cc1ccccc1)C(=O)c1cccc(C(=O)N(C)Cc2ccccc2)c1 | 49% (active) |
| O=C(Nc1ccccc1-c1nc2ccccc2[nH]c1=O)c1cccs1 | 1% (inactive) |
| OC(COc1ccc2c(c1)CCC2)CN1CCN(c2cccc(Cl)c2)CC1 (stereo not drawn) | 0% (inactive) |
| O=c1c([N+](=O)[O-])cccn1Cc1ccc(F)cc1Cl | 0% (inactive) |
| O=C(NCCCN1CCCCCC1)c1ccc(N2CCCC2=O)cc1 | 43% (active) |
| O=C(O)C1CCN(C(=O)OCc2ccccc2)CC1 | 0% (inactive) |
| O=C(NC(=O)c1cc(OCC(F)(F)F)ccc1OCC(F)(F)F)Nc1ccccc1 | 98% (active) |
| Cc1ccc(Sc2cc(C(=O)c3ccccc3C(=O)O)ccc2[N+](=O)[O-])cc1 | 0% (inactive) |
| Cc1nc(Nc2ccc3c(c2)OCCO3)c2nnn(Cc3ccccc3Cl)c2n1 | 0% (inactive) |
| S=c1nc2ccccc2c2nc(-c3cccnc3)[nH]n12 | 0% (inactive) |
| COC(=O)c1ccc(C)c(NC(=O)Cn2c(C)csc2=O)c1 | 0% (inactive) |
| Cc1cccc(NC(=S)NCc2ccc3[nH]c4c(c3c2)CCCC4)c1 | 0% (inactive) |
| C[C@H](NS(=O)(=O)c1ccc(Cl)cc1)C(=O)OCC(=O)N1CCOCC1 | 8% (inactive) |
| Nc1cc(N2CCCCCC2)c2nonc2c1[N+](=O)[O-] | 0% (inactive) |
| CCOc1cccc(OCCCOc2cccc3cccnc23)c1 | 1% (inactive) |
| C=CC[C@@H](CC(=O)N[C@@H](CO)Cc1ccccc1)C(=O)NCCOC(=O)[C@@H](CC=C)CC(=O)OC(C)(C)C | 94% (active) |
| Cc1ccc(NN=Nc2nc3c([nH]2)c(=O)n(C)c(=O)n3C)cc1 | 0% (inactive) |
| CCOC(=O)c1sc2nc(CSc3ccccc3)[nH]c(=O)c2c1C | 75% (active) |
| Cc1cc(OCC(=O)N(C)c2c(N)n(Cc3ccccc3)c(=O)[nH]c2=O)c(C(C)C)cc1Cl | 1% (inactive) |
| COc1ccc(Nc2nc(=O)[nH]nc2C)cc1 | 4% (inactive) |
| O=C1CCCN1C(=O)COc1ccc([N+](=O)[O-])cc1 | 1% (inactive) |
| Cn1c(=O)c2c(nc(N3CCOCC3)n2CCNC2=NCCC2)n(C)c1=O | 83% (active) |

| Structure (SMILES) | inhibition of aptamer binding |
| --- | --- |
| CCC1(C(=O)c2ccccc2)C(c2cccc([N+](=O)[O-])c2)C1(C(=O)OC)C(=O)OC (stereo not drawn) | 0% (inactive) |
| Cc1cccc(Nc2ccccc2C(=O)NCc2ccco2)c1C | 0% (inactive) |
| CCNS(=O)(=O)c1ccc(CCC(=O)N2CCN(c3cc(Cl)ccc3C)CC2)cc1 | 0% (inactive) |
| Cc1noc(C)c1COc1ccccc1C(=O)N(C)CC(=O)Nc1cccc(F)c1 | 1% (inactive) |
| CCC(C)(C(=O)NC1CCCC1)N(C(=O)CNC(C)=O)c1ccc(C)cc1 (stereo not drawn) | 3% (inactive) |
| O=C(COC(=O)c1ccc(F)cc1F)Nc1ncccn1 | 60% (active) |
| Cc1ccc(NC(=O)COC(=O)CNC(=O)c2ccc(Cl)cc2Cl)cc1S(=O)(=O)N1CCOCC1 | 2% (inactive) |
| COc1cc(C)ccc1OCC(=O)OCC(=O)c1ccc[nH]1 | 0% (inactive) |
| O=c1[nH]c(SCc2ccccc2)nnc1-c1ccccc1 | 80% (active) |
| COc1cccc2c1OCC(C(=O)NCc1ccc(Cl)cc1Cl)=C2 | 0% (inactive) |
| CCn1cnc2scc(-c3ccc(C)c(C)c3)c2c1=O | 0% (inactive) |
| COc1cc(NS(=O)(=O)c2ccc3ccccc3c2)c2ncccc2c1 | 0% (inactive) |
| Cc1nn(C)c(Cl)c1CN1CCC(n2nccc2NC(=O)C2CCCC2)CC1 | 4% (inactive) |
| Cc1ccc(C)c(S(=O)(=O)N2CCN(c3ncnc4sccc34)CC2)c1 | 2% (inactive) |
| CC(NCc1cccs1)C(=O)Nc1cc(Cl)cc(Cl)c1 (stereo not drawn) | 0% (inactive) |
| CCCc1noc2c1/C(=N\O)CCC2 | 0% (inactive) |
| COc1cccc(OC)c1C(=O)Nc1ccc2c(c1)n(C)c(=O)n2C | 1% (inactive) |
| CN1C(=O)CC(N2CCN(c3ccccn3)CC2)C1=O (stereo not drawn) | 1% (inactive) |
| CCC(C)(C(=O)NC1CCCCC1)N(C)C(=O)c1ccc2c(c1)OCO2 (stereo not drawn) | 47% (active) |
| CCCCc1nc2ccccc2c(=O)n1NC(=O)c1c(O)c2cccc3c2n(c1=O)CC3 | 0% (inactive) |
| NC(=O)CC(NC(=O)Cc1cccc2ccccc12)c1ccc(NCc2cc(F)ccc2F)c([N+](=O)[O-])c1 (stereo not drawn) | 1% (inactive) |
| COc1nc(NC2CCCCC2)nc(N2CCCCCC2)n1 | 1% (inactive) |
| Cn1c(N2CCOCC2)c(C=O)c2ccccc21 | 0% (inactive) |
| CCC(=O)c1ccc(OCC(=O)OCC(=O)N2CCc3ccccc3C2)cc1 | 3% (inactive) |

| Structure (SMILES) | inhibition of aptamer binding |
| --- | --- |
| O=C(Nc1nnc(-c2ccccc2)o1)c1cccc(S(=O)(=O)N2CCOCC2)c1 | 49% (active) |
| CO/N=C(\C(=O)N[C@@H]1C(=O)N2C(C(=O)O)=C(COC(C)=O)CS[C@H]12)c1csc(N)n1 (stereo in doubt) | 0% (inactive) and 38% (inactive) and 1% (inactive) |
| CONC(=O)c1cc(OCC(F)(F)F)ccc1OCC(F)(F)F | 0% (inactive) |
| Nc1ccc2nc3c(=O)[nH]c(=S)[nH]c3nc2c1 | 70% (active) |
| O=C(c1cnn(-c2ccc(Cl)cc2)c1)c1ccccc1O | 47% (active) |
| CSc1nnc(SCc2nc3sc(C(=O)O)c(C)c3c(=O)[nH]2)s1 | 13% (inactive) |
| O=C(CNC(=O)COc1ccccc1)NCCc1ccccn1 | 0% (inactive) |
| Cc1ccc(C(=O)COC(=O)CCCC(=O)NC2CCCCC2)cc1[N+](=O)[O-] | 0% (inactive) |
| O=C(N/N=C/c1cccc(Br)c1)c1ccc(N2CCCC2=O)cc1 | 0% (inactive) |
| CCc1cc2c(=O)c(-c3nc4ccccc4n3C)c(CCCC(=O)O)oc2cc1OC(=O)C(C)(C)C | 1% (inactive) |
| O=C(Nc1ccc(-c2nnc(-c3ccccc3)o2)cc1)c1ccc(Br)o1 | 92% (active) |
| CC1c2nc3ccccc3n2C(CC(=O)NCCCN2CCOCC2)C(=O)N1Cc1ccccc1 (stereo not drawn) | 0% (inactive) |
| COc1ccc(OC)c(CNC(=O)Cn2nc(C)c3c(C)n(-c4ccc(C)cc4)nc3c2=O)c1 | 0% (inactive) |
| C=CCOc1ccc(/C=C/C(=O)OC(C)C(=O)Nc2ccc(NC(C)=O)cc2)cc1 (stereo not drawn) | 1% (inactive) |
| COc1cc(NC(=O)c2[nH]cnc2C(N)=O)cc(C(=O)Nc2cccc(C(F)(F)F)c2)c1 | 0% (inactive) |
| O=c1[nH]nc(Cc2ccccn2)c2ccccc12 | 0% (inactive) |
| CCCCn1c(N)c(N(CCC(C)C)C(=O)c2ccc(COc3ccccc3)o2)c(=O)[nH]c1=O | 1% (inactive) |
| COc1cc(C(=O)OCC(=O)N(CC(C)C)C2CCS(=O)(=O)C2)ccc1OCC(C)C (stereo not drawn) | 100% (active) |
| COc1ccc(C2CC(c3ccc([N+](=O)[O-])cc3)=NN2C(C)=O)cc1 (stereo not drawn) | 0% (inactive) |
| CCc1nn(CCCN2CCN(c3cccc(Cl)c3)CC2)c(=O)n1CCOc1ccccc1 | 43% (active) and 0% (inactive) |
| Cc1nn(Cc2ccc(F)cc2)c(C)c1NC(=O)c1cccnc1Cl | 5% (inactive) |
